# Experimental data published in paper PMC11062922 (Nature Chemical Biology, 2023).
# Like-named read-outs stand apart in the source and are kept apart here.
# Assays:
# Set-up in all cases: species or system human, MV4-11 + K-562 + COLO205 + SK-N-BE2 + OVCAR-8
# ACVR1B = conditions: read-out: apparent Kd, n = 1
# ACVR1 = conditions: read-out: apparent Kd, n = 1
# CSK = conditions: read-out: apparent Kd, n = 1
# DDR1 = conditions: read-out: apparent Kd, n = 1
# FRK = conditions: read-out: apparent Kd, n = 1
# LYN = conditions: read-out: apparent Kd, n = 1
# SIK2 = conditions: read-out: apparent Kd, n = 1
# SRC = conditions: read-out: apparent Kd, compound concentrations: 100 nM and 1000 nM (sheet 'Samples'), n = 1
# ZAK = conditions: read-out: apparent Kd, n = 1
# CDKL5 = conditions: read-out: apparent Kd, compound concentrations: 100 nM and 1000 nM (sheet 'Samples'), n = 1
# DYRK1A = conditions: read-out: apparent Kd, compound concentrations: 100 nM and 1000 nM (sheet 'Samples'), n = 1
# CDK16 = conditions: read-out: apparent Kd, compound concentrations: 100 nM and 1000 nM (sheet 'Samples'), n = 1
# EGFR = conditions: read-out: apparent Kd, compound concentrations: 100 nM and 1000 nM (sheet 'Samples'), n = 1
# EPHA1 = conditions: read-out: apparent Kd, n = 1
# FLT3 = conditions: read-out: apparent Kd, n = 1
# MAP2K5 = conditions: read-out: apparent Kd, compound concentrations: 100 nM and 1000 nM (sheet 'Samples'), n = 1
# TNK2 = conditions: read-out: apparent Kd, n = 1
# ACAD11 = conditions: read-out: apparent Kd, n = 1
# [1] = compound concentrations:100 nM and 1000 nM (sheet 'Samples')
structure (smiles),measurement,setting,value
Cc1ccc(O)cc1Nc1ccnc2cc(-c3ccc(CN4CCCCC4)o3)ccc12 [GW557777X],potency estimated from few doses,"ACVR1B; compound concentrations: 100 nM and 1000 nM (sheet 'Samples'), CATDS: 2.3041961266034101E-2",0.0603 µM
same,potency estimated from few doses,"ACVR1; compound concentrations: 100 nM and 1000 nM (sheet 'Samples'), CATDS: 2.9506962076646302E-2",0.0256 µM
same,potency estimated from few doses,"CSK; compound concentrations: 100 nM and 1000 nM (sheet 'Samples'), CATDS: 1.5702412967624198E-2",0.358 µM
same,potency estimated from few doses,"DDR1; compound concentrations: 100 nM and 1000 nM (sheet 'Samples'), CATDS: 1.3388843859825601E-2",1.1 µM
same,potency estimated from few doses,"FRK; compound concentrations: 100 nM and 1000 nM (sheet 'Samples'), CATDS: 4.1928462897336198E-2",0.00928 µM
same,potency estimated from few doses,"LYN; compound concentrations: 100 nM and 1000 nM (sheet 'Samples'), CATDS: 1.9191353458574801E-2",0.128 µM
same,potency estimated from few doses,"SIK2; compound concentrations: 100 nM and 1000 nM (sheet 'Samples'), CATDS: 1.7387307110144301E-2",0.205 µM
same,potency estimated from few doses,SRC; CATDS: 2.30493923024673E-2,0.0603 µM
same,potency estimated from few doses,"ZAK; compound concentrations: 100 nM and 1000 nM (sheet 'Samples'), CATDS: 1.4248568360294899E-2",0.672 µM
CNC1=NC(=O)/C(=C/c2ccc3ncccc3c2)S1 [RO4595949-000],potency estimated from few doses,CDKL5; CATDS: 4.9375621350065603E-2,2.15 µM
same,potency estimated from few doses,DYRK1A; CATDS: 0.10780330705145599,0.209 µM
Cl.Cl.Cl.c1ccc(Oc2ccc(Nc3ccnc4cc(-c5ccc(CN6CCNCC6)o5)ccc34)cc2)nc1.c1ccc(Oc2ccc(Nc3ccnc4cc(-c5ccc(CN6CCNCC6)o5)ccc34)cc2)nc1 [GW567142A],potency estimated from few doses,CDK16; CATDS: 1.6285845495215501E-2,2.45 µM
same,potency estimated from few doses,EGFR; CATDS: 4.6801095990659902E-2,0.143 µM
same,potency estimated from few doses,"EPHA1; compound concentrations: 100 nM and 1000 nM (sheet 'Samples'), CATDS: 3.01720788002969E-2",0.372 µM
same,potency estimated from few doses,"FLT3; compound concentrations: 100 nM and 1000 nM (sheet 'Samples'), CATDS: 3.3367464965841198E-2",0.294 µM
same,potency estimated from few doses,"FRK; compound concentrations: 100 nM and 1000 nM (sheet 'Samples'), CATDS: 2.55518807835587E-2",0.566 µM
same,potency estimated from few doses,"LYN; compound concentrations: 100 nM and 1000 nM (sheet 'Samples'), CATDS: 2.5031582152460801E-2",0.598 µM
same,potency estimated from few doses,MAP2K5; CATDS: 5.3465139975610303E-2,0.111 µM
same,potency estimated from few doses,SRC; CATDS: 6.9151530133692504E-2,0.0708 µM
same,potency estimated from few doses,"TNK2; compound concentrations: 100 nM and 1000 nM (sheet 'Samples'), CATDS: 8.9201711222799504E-2",0.0473 µM
same,potency estimated from few doses,"ZAK; compound concentrations: 100 nM and 1000 nM (sheet 'Samples'), CATDS: 2.00291787525065E-2",1.14 µM
CCn1cc(-c2ccnc3[nH]c(-c4cccc(CN(C)C)c4)cc23)c(-c2ccc(NC(=O)N(C)C)cc2)n1 [GSK1070916],potency estimated from few doses,DDR1; [1],0.869 µM
Nc1nc(-c2cccnc2)c(-c2ccnc3ccccc23)s1 [GW684083X],potency estimated from few doses,ZAK; [1],1.44 µM
O=C1N=C(NCCc2ccccn2)S/C1=C\c1ccc2ncccc2c1 [RO4508346-000],potency estimated from few doses,DYRK1A; CATDS: 0.223400824962835,0.127 µM
Cc1ccc(O)cc1Nc1ccnc2cc(-c3ccccn3)ccc12.Cl [GW440139A],potency estimated from few doses,"ACVR1B; compound concentrations: 100 nM and 1000 nM (sheet 'Samples'), CATDS: 0.14783179697021401",0.00988 µM
same,potency estimated from few doses,"ACVR1; compound concentrations: 100 nM and 1000 nM (sheet 'Samples'), CATDS: 2.9577067141002798E-2",0.556 µM
same,potency estimated from few doses,"EPHA1; compound concentrations: 100 nM and 1000 nM (sheet 'Samples'), CATDS: 6.90247660864724E-2",0.0389 µM
O=C1N=C(NCc2ccccc2)S/C1=C\c1ccc2ncccc2c1 [RO4442080-000],potency estimated from few doses,DYRK1A; CATDS: 9.0282965342826302E-2,1.32 µM
O=C1N=C(NCC(CO)c2ccccc2)S/C1=C\c1ccc2ncccc2c1 (stereo not shown) [RO4582641-000],potency estimated from few doses,CDKL5; CATDS: 6.3730815830875698E-2,1.51 µM
same,potency estimated from few doses,DYRK1A; CATDS: 9.2693691803080097E-2,0.353 µM
O=C1N=C(N[C@@H](CO)c2ccccc2)S/C1=C\c1ccc2ncccc2c1 [RO4554340-000],potency estimated from few doses,DYRK1A; CATDS: 0.16734351378465701,1.03 µM
NC1=NC(=O)/C(=C/c2ccc3ncccc3c2)S1 [RO4569139-000],potency estimated from few doses,DYRK1A; CATDS: 0.43183776325706602,0.0393 µM
CCN(CC)CCOc1ccc(Nc2ncc3cc(-c4c(Cl)cccc4Cl)c(=O)n(C)c3n2)cc1 [SB-601273],potency estimated from few doses,ACVR1B; [1],0.17 µM
same,potency estimated from few doses,ACVR1; [1],0.218 µM
same,potency estimated from few doses,CSK; [1],0.838 µM
same,potency estimated from few doses,DDR1; [1],0.165 µM
same,potency estimated from few doses,EPHA1; [1],0.00259 µM
same,potency estimated from few doses,FLT3; [1],0.891 µM
same,potency estimated from few doses,FRK; [1],0.103 µM
same,potency estimated from few doses,LYN; [1],0.111 µM
same,potency estimated from few doses,SIK2; [1],0.0553 µM
same,potency estimated from few doses,SRC; CATDS: 2.2831439455092799E-2,0.137 µM
same,potency estimated from few doses,TNK2; [1],0.0873 µM
O=C1N=C(NCCc2cccc(F)c2)S/C1=C\c1ccc2ncccc2c1 [RO4508344-000],potency estimated from few doses,DYRK1A; CATDS: 0.105735187935075,0.75 µM
same,potency estimated from few doses,"FLT3; compound concentrations: 100 nM and 1000 nM (sheet 'Samples'), CATDS: 0.14042863340460501",0.431 µM
CC(=O)N1CCN(c2ccc(Nc3nccc(-c4sc(C(C)C)nc4-c4cccc(NS(=O)(=O)c5ccccc5)c4)n3)cn2)CC1 [GSK1645872A],potency estimated from few doses,CDK16; CATDS: 3.8372919727344801E-2,0.431 µM
same,potency estimated from few doses,CDKL5; CATDS: 2.2966868813045101E-2,1.68 µM
same,potency estimated from few doses,EGFR; CATDS: 3.0506753540730399E-2,0.71 µM
same,potency estimated from few doses,"ZAK; compound concentrations: 100 nM and 1000 nM (sheet 'Samples'), CATDS: 2.8355440499728699E-2",0.855 µM
CN1CCN(c2ccc(Nc3nc(N)c(C(=O)c4ccc5c(c4)OCCO5)s3)cc2)CC1 [RO0505124-000],potency estimated from few doses,"ACAD11; compound concentrations: 100 nM and 1000 nM (sheet 'Samples'), CATDS: 0.36798074276012699",0.137 µM
CC(C)c1nc(-c2cccc(NS(=O)(=O)c3c(F)cccc3F)c2)c(-c2ccnc(Nc3ccc(N4CCOCC4)nc3)n2)s1.Cl [GSK1723980B],potency estimated from few doses,"ACVR1B; compound concentrations: 100 nM and 1000 nM (sheet 'Samples'), CATDS: 1.87484218332362E-2",0.614 µM
same,potency estimated from few doses,CDK16; CATDS: 2.4648897890500801E-2,0.294 µM
same,potency estimated from few doses,CDKL5; CATDS: 1.7066760873740601E-2,0.848 µM
same,potency estimated from few doses,"CSK; compound concentrations: 100 nM and 1000 nM (sheet 'Samples'), CATDS: 4.9145326105273501E-2",0.0816 µM
same,potency estimated from few doses,EGFR; CATDS: 1.4688482058743299E-2,1.66 µM
same,potency estimated from few doses,"EPHA1; compound concentrations: 100 nM and 1000 nM (sheet 'Samples'), CATDS: 2.59841988169222E-2",0.261 µM
same,potency estimated from few doses,"FRK; compound concentrations: 100 nM and 1000 nM (sheet 'Samples'), CATDS: 1.9563018152501301E-2",0.538 µM
same,potency estimated from few doses,"LYN; compound concentrations: 100 nM and 1000 nM (sheet 'Samples'), CATDS: 2.8217143003072001E-2",0.219 µM
same,potency estimated from few doses,"SIK2; compound concentrations: 100 nM and 1000 nM (sheet 'Samples'), CATDS: 1.4802843404643599E-2",1.59 µM
same,potency estimated from few doses,SRC; CATDS: 2.25730576079274E-2,0.364 µM
same,potency estimated from few doses,"TNK2; compound concentrations: 100 nM and 1000 nM (sheet 'Samples'), CATDS: 1.9330772041295699E-2",0.558 µM
same,potency estimated from few doses,"ZAK; compound concentrations: 100 nM and 1000 nM (sheet 'Samples'), CATDS: 1.6677685613390399E-2",0.926 µM
N#Cc1cnc2cc(-c3cnc(CNCCN4CCOCC4)s3)ccc2c1Nc1ccc(Oc2ccccc2)cc1 [GW664114X],potency estimated from few doses,"CSK; compound concentrations: 100 nM and 1000 nM (sheet 'Samples'), CATDS: 6.7492290868603394E-2",0.448 µM
same,potency estimated from few doses,EGFR; CATDS: 4.1929469071091803E-2,2.09 µM
same,potency estimated from few doses,"LYN; compound concentrations: 100 nM and 1000 nM (sheet 'Samples'), CATDS: 6.1309680787230501E-2",0.562 µM
same,potency estimated from few doses,MAP2K5; CATDS: 9.4704147517168505E-2,0.23 µM
same,potency estimated from few doses,SRC; CATDS: 8.2949353782893101E-2,0.293 µM
Fc1ccc(-c2c(-c3ccncc3)[nH]c3nccnc23)cc1 [RO1155697-000],potency estimated from few doses,ACAD11; [1],1.3 µM
same,potency estimated from few doses,ACVR1B; [1],0.711 µM
same,potency estimated from few doses,DDR1; [1],1.01 µM
COc1ccc(-c2nc3n(c2-c2ccncc2)CCC3)cc1.COc1ccc(-c2nc3n(c2-c2ccncc2)CCC3)cc1.O=S(=O)(O)O.O=S(=O)(O)O [SKF-104493-B2],potency estimated from few doses,"ACAD11; compound concentrations: 100 nM and 1000 nM (sheet 'Samples'), CATDS: 0.103649602140053",2.1 µM
same,potency estimated from few doses,"ACVR1B; compound concentrations: 100 nM and 1000 nM (sheet 'Samples'), CATDS: 0.14344642008730599",1.03 µM
CS(=O)(=O)c1ccc(-c2cnc(N)c(C(=O)Nc3ccccc3)n2)cc1 [VE-821],potency estimated from few doses,"ACAD11; compound concentrations: 100 nM and 1000 nM (sheet 'Samples'), CATDS: 0.28747433490732499",0.334 µM
same,potency estimated from few doses,"ACVR1; compound concentrations: 100 nM and 1000 nM (sheet 'Samples'), CATDS: 0.23402364017956601",0.475 µM
CN1CCN(Cc2cccc(-c3ccc4c(Nc5ccc(Oc6ccccc6)cc5)ccnc4c3)c2)CC1 [GW578342X],potency estimated from few doses,MAP2K5; CATDS: 0.10104411833730501,0.64 µM
same,potency estimated from few doses,SRC; CATDS: 9.2821429290207799E-2,0.825 µM
